About 79,000 compounds went through this panel and 15% of them were active in at least one assay; those are over-represented in the sample as a whole. Active and inactive are the calls of the source. Cut-off read from the data, not from the text of the source: active = growth inhibition above about 70%; inactive = the rest.
Test: NCI Yeast Anticancer Drug Screen. Data for the cln2 rad14 strain (AID 165);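 note: 0% = growth equal to vehicle treated cultures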
Details: S. cerevisiae cln2 rad14 strain, at 5.0 µM (retest, dose inferred, filed as 0.5), hits give high values
Outline: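 Test compounds were added to cln2 rad14 yeast cultures; inhibition of growth was then determined by comparison with vehicle treatment.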

Question: Which growth inhibition does the source give for `O=C(c1ccc(Br)cc1)C1C(c2ccccc2)N1C1CCCCC1` (centres undefined) here?
Answer: The growth inhibition was -4% (inactive).

Question: With `Cc1cccc2cc3ccccc3c[n+]12` as the molecule, how does the growth inhibition read?
Answer: Its growth inhibition is 2% (inactive).

Question: Which growth inhibition does the source give for `Cc1ccc(P(=O)(c2ccc(C)cc2)c2ccc(C)cc2)cc1.Cc1ccc(P(=O)(c2ccc(C)cc2)c2ccc(C)cc2)cc1.[Cl][Sn]([Cl])([Cl])[Cl]` here?
Answer: Its growth inhibition is 4% (inactive).

Question: Which growth inhibition does the source give for `c1ccc(P(CCP(c2ccccc2)c2ccccc2)CCP(c2ccccc2)c2ccccc2)cc1` here?
Answer: The growth inhibition was 84% (active).

Question: With `O=[N+]([O-])c1cc2c([N+](=O)[O-])cccc2o1` as the molecule, how does the growth inhibition read?
Answer: The growth inhibition was 0% (inactive).

Question: For `O=C1CCC[N]1[Hg][N]1CCCC1=O`, which growth inhibition is on record?
Answer: The growth inhibition was 66% (inactive).

Question: With `Oc1c(Cl)c(Cl)c(Cl)c(Cl)c1Cl.[Cu+2]` as the molecule, how does the growth inhibition read?
Answer: The growth inhibition was 8% (inactive).

Question: Which growth inhibition does the source give for `ClCCN(CCCl)c1ccc(C=NCCCCN=Cc2ccc(N(CCCl)CCCl)cc2)cc1` here?
Answer: Its growth inhibition is -10% (inactive).

Question: Which growth inhibition does the source give for `CC(C(=O)C1CCCCC1)[n+]1ccccc1` (centres undefined) here?
Answer: Its growth inhibition is 9% (inactive).

Question: For `CN(C)CC1CCCCC1=O` (centres undefined), which growth inhibition is on record?
Answer: The growth inhibition was -77% (inactive).

Question: With `CSc1nncc(=O)[nH]1.[Hg]` as the molecule, how does the growth inhibition read?
Answer: Its growth inhibition is 99% (active).

Question: For `CNC(=O)N1CN(c2ccccc2)C2(CCN(CCCC(=O)c3ccc(F)cc3)CC2)C1=O`, which growth inhibition is on record?
Answer: The growth inhibition was 5% (inactive).

Question: With `O=C(OCc1ccccc1)C(C(Cl)c1ccccc1)N(Cc1ccccc1)Cc1ccccc1` (centres undefined) as the molecule, how does the growth inhibition read?
Answer: The growth inhibition was 1% (inactive).

Question: Which growth inhibition does the source give for `O=C1C=C(Cl)C(=O)C=C1Cl` here?
Answer: The growth inhibition was 5% (inactive).

Question: With `CC(=O)[O][Hg][c]1ccccc1N` as the molecule, how does the growth inhibition read?
Answer: Its growth inhibition is 46% (inactive).

Question: For `CCOP(=O)(Cc1cccc2ccccc12)OCC`, which growth inhibition is on record?
Answer: The growth inhibition was 2% (inactive).

Question: For `Nc1c(Cl)cccc1C(=O)O`, which growth inhibition is on record?
Answer: The growth inhibition was -4% (inactive).

Question: With `CC(=O)O[C@H]1CC[C@H]2[C@@H]3CCC4=CC(=O)CC[C@@H]4[C@H]3CC[C@]12C` as the molecule, how does the growth inhibition read?
Answer: The growth inhibition was -3% (inactive).

Question: Which growth inhibition does the source give for `C1CC[N-]CC1.CC(=N\O)/C(C)=N/O.CC(=N\O)/C(C)=N/O.OC1[CH-]CCCC1.[Co+2]` here?
Answer: The growth inhibition was 17% (inactive).

Question: Which growth inhibition does the source give for `c1ccc(C(C(=Nc2ccc(Cc3ccc(N=C(C(c4ccccc4)c4ccccc4)N4CC4)cc3)cc2)N2CC2)c2ccccc2)cc1` here?
Answer: Its growth inhibition is 8% (inactive).

Question: With `CCN(Cc1ccccc1)CC(O)c1ccc(Cl)c(Cl)c1` (centres undefined) as the molecule, how does the growth inhibition read?
Answer: Its growth inhibition is 2% (inactive).

Question: With `CC(=O)OC1C(O)C(C)OC(OC2C(OC(=O)C3CCC4C(C3)OC3(CC(OC(=O)/C=C/c5ccccc5)C(C)CO3)C43CO3)OC(C)C(O)C2OC(C)=O)C1O` (centres undefined) as the molecule, how does the growth inhibition read?
Answer: The growth inhibition was 24% (inactive).

Question: Which growth inhibition does the source give for `CCCCC(CC)CNP(=S)(NCC(CC)CCCC)NCC(CC)CCCC` (centres undefined) here?
Answer: Its growth inhibition is -2% (inactive).

Question: Which growth inhibition does the source give for `Oc1c(-c2ccccc2)cc(-[n+]2c(-c3ccccc3)cc(-c3ccccc3)cc2-c2ccccc2)cc1-c1ccccc1` here?
Answer: Its growth inhibition is 98% (active).

Question: Which growth inhibition does the source give for `Cc1ccc([C@H]2N[C@@H]2c2ccccn2)cc1` here?
Answer: Its growth inhibition is -15% (inactive).

Question: With `CC[CH2][Sn]([CH2]CC)([CH2]CC)[CH2]CCBr` as the molecule, how does the growth inhibition read?
Answer: Its growth inhibition is 99% (active).

Question: With `O=[N+]([O-])c1cc(S(=O)(=O)F)ccc1S` as the molecule, how does the growth inhibition read?
Answer: Its growth inhibition is -40% (inactive).

Question: For `CCCCN(CCCC)CCc1ccc(OC(=O)c2ccc(N)cc2)cc1`, which growth inhibition is on record?
Answer: The growth inhibition was 42% (inactive).

Question: For `Cc1ccc(C(=O)OC(C(=O)O)C(OC(=O)c2ccc(C)cc2)C(=O)O)cc1` (centres undefined) (tested in a mixture with another compound), which growth inhibition is on record?
Answer: Its growth inhibition is 34% (inactive).

Question: For `N#C[S-].[Ce+3].c1ccc(-c2ccccn2)nc1.c1ccc(-c2ccccn2)nc1.c1ccc(-c2ccccn2)nc1`, which growth inhibition is on record?
Answer: Its growth inhibition is 31% (inactive).

Question: Which growth inhibition does the source give for `Nc1nc(N)c(-c2ccc(Cl)c(Cl)c2)c(CCc2ccc(CNC(=O)c3ccc(S(=O)(=O)F)cc3)cc2)n1` here?
Answer: Its growth inhibition is -14% (inactive).

Question: For `CC1C2C=CC1C(c1c3ccc(=O)c(O)c-3oc3c(O)c(O)ccc13)C2C(=O)O` (centres undefined), which growth inhibition is on record?
Answer: Its growth inhibition is -23% (inactive).

Question: Which growth inhibition does the source give for `O=C(O)CN(CCN(CC(=O)O)CC(=O)O)CC(=O)O` here?
Answer: The growth inhibition was -3% (inactive).

Question: With `O=S(=O)(F)c1ccc(Cl)cc1C[P+](c1ccccc1)(c1ccccc1)c1ccccc1` as the molecule, how does the growth inhibition read?
Answer: Its growth inhibition is 0% (inactive).

Question: Which growth inhibition does the source give for `Oc1ccc2ccccc2c1O` here?
Answer: Its growth inhibition is -5% (inactive).

Question: With `COC1=[C]([Hg][Br])C(OC)OC1OC` (centres undefined) as the molecule, how does the growth inhibition read?
Answer: Its growth inhibition is 98% (active).

Question: With `Nc1nc(CCl)cs1` as the molecule, how does the growth inhibition read?
Answer: The growth inhibition was -7% (inactive).

Question: With `CCC(C)N1CN(c2ccccc2)C2(CCN(CCCC3(c4ccc(F)cc4)OCCO3)CC2)C1=O` (centres undefined) as the molecule, how does the growth inhibition read?
Answer: Its growth inhibition is -7% (inactive).

Question: With `COc1ccc(NP(=S)(Nc2ccc(OC)cc2)c2ccccc2)cc1` as the molecule, how does the growth inhibition read?
Answer: Its growth inhibition is 3% (inactive).

Source: PubChem BioAssay (NCI)
